Data on 36 compounds can be found in PubChem BioAssay (EPA / NIEHS).

Usually AC50 stands for the midpoint of the concentration-response curve, whichever way the signal moves.

Records with an inconclusive call do not appear. Active and inactive are the calls of the source. The calls were made as follows: active = hit-call score of the fitted dose curve at least 0.9, where 1 is the maximum; inconclusive = response in the unintended direction; inactive = score below 0.9.

human Peroxisome Proliferator-activated Receptor alpha (PPARa), PPARA (gene 5465), sequence (Q07869 whole entry, looked up, the tested form may be a part): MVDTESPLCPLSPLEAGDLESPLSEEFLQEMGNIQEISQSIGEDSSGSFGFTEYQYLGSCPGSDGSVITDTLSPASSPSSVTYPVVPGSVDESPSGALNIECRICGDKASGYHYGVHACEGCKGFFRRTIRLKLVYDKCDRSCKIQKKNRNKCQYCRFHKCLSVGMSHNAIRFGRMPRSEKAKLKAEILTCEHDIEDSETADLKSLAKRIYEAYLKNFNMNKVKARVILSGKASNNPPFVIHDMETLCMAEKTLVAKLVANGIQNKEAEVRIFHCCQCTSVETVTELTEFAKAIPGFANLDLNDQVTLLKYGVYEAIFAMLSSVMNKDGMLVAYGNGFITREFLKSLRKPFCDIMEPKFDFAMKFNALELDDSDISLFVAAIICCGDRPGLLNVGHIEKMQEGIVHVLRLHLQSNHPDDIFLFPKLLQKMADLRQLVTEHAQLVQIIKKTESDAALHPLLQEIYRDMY

One assay has as its target human Peroxisome Proliferator-activated Receptor alpha (PPARa), PPARA (gene 5465) (UniProt Q07869). The assay can be described thus: ATG_PPARa_TRANS: Attagene TRANS-FACTORIAL HepG2 Assay for human Peroxisome Proliferator-activated Receptor alpha (PPARa) (AID 2283001).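 As to AC50: potency for gain of reporter signal over DMSO so agonist or activator.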 The procedure, abridged:
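Transient HepG2 transfection, GAL4-UAS reporters, NR-Gal4 chimeras; 24 h compound exposure. Readout: reporter transcripts by RT-PCR, 6-FAM primer extension, HpaI digest, capillary electrophoresis. Positive direction vs DMSO baseline.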
Consider `CCc1cccc(C)c1N`, for which the result was inactive. Take `CC(=O)CCC1=C(C)CCCC1(C)C`: the result was inactive. For `Cc1ccc(C)c(OCCCC(C)(C)C(=O)O)c1`, the AC50 is 37.4 µM (active). Consider `COc1ccc(-c2coc3cc(O)cc(O)c3c2=O)cc1`, for which the AC50 was 7.31 µM (active).

On to `CN(C)Cc1cc(CN(C)C)c(O)c(CN(C)C)c1`, for which the result was inactive. In the case of `CC=CC(=O)OCC(C)C`, the outcome was inactive. Regarding `CC1C(C)(C)C2=C(C(=O)CCC2)C1(C)C` (stereo not given), the compound was called inactive. In the case of `CCN(CC)c1cccc(C)c1`, the compound was called inactive. Same read-out and setting: next, `O=C(Nc1ccccc1)c1cc(Cl)ccc1O`: “inactive”; `CN(C)c1ccc2nc3ccc(=[N+](C)C)cc-3sc2c1`: “inactive”. As for `CC(=O)c1ccc(S(=O)(=O)NC(=O)NC2CCCCC2)cc1`, the result was inactive. Still for that read-out and setting: next, `C=C[Si](OCCOC)(OCCOC)OCCOC`: “inactive”; `CC1=NN(c2ccc(S(=O)(=O)O)cc2)C(=O)C1N=Nc1ccccc1` (stereo not given): “inactive”; `O=c1c(O)c(-c2ccc(O)cc2O)oc2cc(O)cc(O)c12`: “inactive”.

Turning to `C=C(C)[C@@H]1CC=C(C)CC1`, the call was inactive.

On to `CC(=O)CCC=C(C)C`, for which the compound was called inactive. As for `CC1OC(=O)C(C)OC1=O` (stereo not given), the outcome was inactive.

On to `CCOC(=O)c1ccccc1C`, for which the call was inactive. Turning to `O=C(OCCc1ccccc1)c1ccccc1`, the compound was classed as inactive. Turning to `CCCCCCCC(=O)OCC(COC(=O)CCCCCCC)OC(=O)CCCCCCC`, the outcome was inactive. Same read-out and setting: for `C=CCNCC=C` the value was “inactive”; for `CCCSSCCC`, “inactive”.

In the case of `Nc1ccnc(=O)[nH]1`, the result was inactive.

Regarding `CCC(C)N` (stereo not given), the compound was classed as inactive.

In the case of `CCCCCCCCCCCCCC(=O)OC(C)C`, the compound was called inactive. Regarding `CC(=O)C(C)C`, the result was inactive. Take `CC(C)=CCCC(C)=CC#N`: the outcome was inactive.

As for `COC(Cc1ccccc1)OC`, the compound was called inactive. As to `O=C1c2ccccc2C(=O)c2cc(S(=O)(=O)O)ccc21`, the compound was classed as inactive. In the case of `Cc1c(C(=O)c2c[nH]n(C)c2=O)ccc(S(C)(=O)=O)c1C1=NOCC1`, the outcome was inactive. Take `CC1=CCC2CC1C2(C)C` (stereo not given): the compound was classed as inactive.

Regarding `CC(=O)OCC=C(C)C`, the outcome was inactive. The same measure, in the same setting: for `O=C1CCCCC1C1CCCCC1` (stereo not given) the value was “inactive”; for `CC(=O)OC/C=C(/C)CCC=C(C)C`, “inactive”. As to `CCCCCCCCCCCC(=O)OCC`, the call was inactive. For the compound `[Cl][Sc]([Cl])[Cl]`, the call was inactive.

In another assay the target is human Retinoic Acid Receptor beta (RARb), RARB (gene 5915) (UniProt P10826). Briefly: ATG_RARb_TRANS: Attagene TRANS-FACTORIAL HepG2 Assay for human Retinoic Acid Receptor beta (AID 2283004). The procedure, abridged: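 Transient transfection of HepG2 with multiple reporter units → chemical dosing, 24 h → total RNA isolation → RT with oligo(dT) → reporter-specific PCR, 6-FAM primer extension, HpaI digest → capillary electrophoresis. Positive direction vs DMSO control.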
human Retinoic Acid Receptor beta (RARb), RARB (gene 5915), sequence (P10826 whole entry, looked up): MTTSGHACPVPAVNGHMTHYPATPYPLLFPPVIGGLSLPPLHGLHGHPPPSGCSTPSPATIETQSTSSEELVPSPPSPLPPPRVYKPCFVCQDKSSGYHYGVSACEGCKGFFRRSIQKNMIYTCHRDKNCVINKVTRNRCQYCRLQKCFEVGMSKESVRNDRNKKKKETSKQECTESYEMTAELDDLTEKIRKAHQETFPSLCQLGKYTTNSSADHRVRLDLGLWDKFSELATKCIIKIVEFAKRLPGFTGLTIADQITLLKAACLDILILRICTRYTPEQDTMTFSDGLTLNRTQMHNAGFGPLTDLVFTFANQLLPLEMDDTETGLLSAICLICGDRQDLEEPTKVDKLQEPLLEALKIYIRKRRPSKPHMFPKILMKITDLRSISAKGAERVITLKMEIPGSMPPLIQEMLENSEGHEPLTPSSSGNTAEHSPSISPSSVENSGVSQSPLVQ
`CCc1cccc(C)c1N`: the call was inactive.

With `CC(=O)CCC1=C(C)CCCC1(C)C`, the compound was classed as inactive. As for `Cc1ccc(C)c(OCCCC(C)(C)C(=O)O)c1`, the outcome was inactive. The same measure, in the same setting: next, `COc1ccc(-c2coc3cc(O)cc(O)c3c2=O)cc1`: “inactive”; `CN(C)Cc1cc(CN(C)C)c(O)c(CN(C)C)c1`: “inactive”; `CC=CC(=O)OCC(C)C`: “inactive”. On to `CC1C(C)(C)C2=C(C(=O)CCC2)C1(C)C` (stereo not given), for which the outcome was inactive. For the compound `CCN(CC)c1cccc(C)c1`, the call was inactive. In the case of `O=C(Nc1ccccc1)c1cc(Cl)ccc1O`, the compound was called inactive. For `CN(C)c1ccc2nc3ccc(=[N+](C)C)cc-3sc2c1`, the compound was classed as inactive. As to `C=C[Si](OCCOC)(OCCOC)OCCOC`, the outcome was inactive. Still for that read-out and setting: next, `CC1=NN(c2ccc(S(=O)(=O)O)cc2)C(=O)C1N=Nc1ccccc1` (stereo not given): “inactive”. On to `O=c1c(O)c(-c2ccc(O)cc2O)oc2cc(O)cc(O)c12`, for which the compound was classed as inactive. The same measure, in the same setting: for `CC(=O)CCC=C(C)C` the value was “inactive”. As for `CC1OC(=O)C(C)OC1=O` (stereo not given), the compound was classed as inactive. Consider `CCOC(=O)c1ccccc1C`, for which the compound was called inactive. As for `O=C(OCCc1ccccc1)c1ccccc1`, the call was inactive. As to `C=CCNCC=C`, the call was inactive.

For the compound `CCC(C)N` (stereo not given), the compound was classed as inactive. In the case of `CCCCCCCCCCCCCC(=O)OC(C)C`, the compound was classed as inactive. Same read-out and setting: for `CC(=O)C(C)C` the value was “inactive”; for `CC(C)=CCCC(C)=CC#N`, “inactive”. Still for that read-out and setting: next, `CC1=CCC2CC1C2(C)C` (stereo not given): “inactive”; `O=C1CCCCC1C1CCCCC1` (stereo not given): “inactive”.
